Reference: the supplement of paper PMC10849652
Of roughly 8,800 targets only a part is listed; those with a hit were picked by preference. About 0.5% of all pairs of compound and target were hits.

Columns and labels:
Assay in all cases: log2 fold change, soluble protein after heating vs DMSO (PISA); higher = thermal stabilisation; K562 lysate, 10 uM; active = over 0.2 and 3.5 SD of the protein, either way, in both replicates (recomputed)
[1] = compound: C1=CC=C(C=C1)[C@H](COC2=CC3=C(C=C2)NC(=O)N3)NC(=O)C4=CC=CN(C4=O)CC5=CC(=C(C=C5)F)F
Outline: (§1)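 Log-two fold change in thermal stability relative to solvent controls is reported from duplicates. For each sample, crude K562 extract from dounce-homogenised pellets in PBS pH 7.4 with 1 mM MgCl2, at 1 mg/mL protein, was treated with 10 μM compound for 30 min. Aliquots heated for 3 min across 48°C-58°C were pooled, brought to 0.5% NP-40 at 4°C and cleared at 21,000xg for 90 min. The supernatant was quantified by TMTpro 16plex LC-MS/MS with channel sums equalised.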

[2] = compound: CC1=C(SC2=C1C(=N[C@H](C3=NN=C(N32)C)CC(=O)N)C4=CC=C(C=C4)Cl)C
Outline: as §1

[3] = compound: CC1=C2C(=CC=C1)N=C(N(C2=O)C3=CC=CC=C3C)CN4C=NC5=C(N=CN=C54)N
Outline: as §1

[4] = compound: Cc1sc2c(c1C)C(c1ccc(Cl)cc1)=N[C@@H](CC(=O)OC(C)(C)C)c1nnc(C)n1-2
Outline: as §1

[5] = compound: c1ccc([C@@H]2C[C@H]2NC2CCNCC2)cc1
Outline: as §1

Measured: log2 fold change

SMG1 (UniProt Q96Q15)
inactive: [1] -0.05 | [2] -0.012 | [3] 0.018 | [4] 0.034 | [5] 0.046

SKA2 (UniProt Q8WVK7)
Sequence of UniProt Q8WVK7 (Q8WVK7 whole entry, looked up): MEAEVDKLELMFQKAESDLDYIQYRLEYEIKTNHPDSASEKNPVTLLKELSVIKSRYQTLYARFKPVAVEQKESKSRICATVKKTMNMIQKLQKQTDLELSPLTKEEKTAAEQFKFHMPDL
inactive: [1] -0.013 | [2] -0.038 | [3] 0.031 | [4] -0.004 | [5] 0.033

SPHK1 isoform 2 (UniProt Q9NYA1)
inactive: [1] -0.014 | [2] -0.034 | [3] -0.038 | [4] -0.003 | [5] 0.092

STK36 (UniProt Q9NRP7)
Sequence of UniProt Q9NRP7 (Q9NRP7 whole entry, looked up): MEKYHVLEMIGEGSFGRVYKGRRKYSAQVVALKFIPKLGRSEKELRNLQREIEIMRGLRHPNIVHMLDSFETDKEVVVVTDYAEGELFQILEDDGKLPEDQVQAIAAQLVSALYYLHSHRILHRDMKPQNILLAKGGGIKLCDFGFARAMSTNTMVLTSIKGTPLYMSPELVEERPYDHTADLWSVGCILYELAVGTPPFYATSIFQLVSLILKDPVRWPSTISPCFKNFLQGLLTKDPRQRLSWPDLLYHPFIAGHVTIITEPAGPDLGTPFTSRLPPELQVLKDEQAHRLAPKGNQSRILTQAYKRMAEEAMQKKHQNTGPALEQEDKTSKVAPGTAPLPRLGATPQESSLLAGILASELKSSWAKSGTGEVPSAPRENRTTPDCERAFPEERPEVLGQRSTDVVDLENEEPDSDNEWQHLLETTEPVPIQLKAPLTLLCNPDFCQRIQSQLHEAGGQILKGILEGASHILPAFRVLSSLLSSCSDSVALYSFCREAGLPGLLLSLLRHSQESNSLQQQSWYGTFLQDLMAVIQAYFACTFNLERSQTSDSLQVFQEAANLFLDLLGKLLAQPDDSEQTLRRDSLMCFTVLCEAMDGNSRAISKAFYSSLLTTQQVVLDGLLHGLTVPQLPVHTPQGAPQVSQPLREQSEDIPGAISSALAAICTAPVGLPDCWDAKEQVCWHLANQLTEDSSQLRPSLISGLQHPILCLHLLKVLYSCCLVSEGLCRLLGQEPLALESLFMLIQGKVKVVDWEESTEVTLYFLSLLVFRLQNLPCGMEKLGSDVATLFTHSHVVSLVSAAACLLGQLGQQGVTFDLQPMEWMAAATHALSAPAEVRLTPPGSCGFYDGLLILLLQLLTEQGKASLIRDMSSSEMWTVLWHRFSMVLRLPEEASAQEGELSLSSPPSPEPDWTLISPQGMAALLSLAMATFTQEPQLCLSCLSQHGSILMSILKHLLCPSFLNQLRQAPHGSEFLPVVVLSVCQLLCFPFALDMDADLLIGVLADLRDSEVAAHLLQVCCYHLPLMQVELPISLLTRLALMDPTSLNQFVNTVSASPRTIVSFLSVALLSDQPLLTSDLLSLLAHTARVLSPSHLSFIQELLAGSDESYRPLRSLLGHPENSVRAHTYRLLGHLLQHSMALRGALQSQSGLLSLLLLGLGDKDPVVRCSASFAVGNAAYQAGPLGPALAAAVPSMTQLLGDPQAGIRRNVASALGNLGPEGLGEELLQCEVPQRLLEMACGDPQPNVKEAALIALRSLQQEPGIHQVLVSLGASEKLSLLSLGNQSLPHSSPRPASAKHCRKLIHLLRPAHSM
inactive: [1] -0.014 | [2] 0.174 | [3] 0.163 | [4] -0.43 | [5] -0.42

SLC25A17 (UniProt O43808)
Sequence of UniProt O43808 (O43808 whole entry, looked up): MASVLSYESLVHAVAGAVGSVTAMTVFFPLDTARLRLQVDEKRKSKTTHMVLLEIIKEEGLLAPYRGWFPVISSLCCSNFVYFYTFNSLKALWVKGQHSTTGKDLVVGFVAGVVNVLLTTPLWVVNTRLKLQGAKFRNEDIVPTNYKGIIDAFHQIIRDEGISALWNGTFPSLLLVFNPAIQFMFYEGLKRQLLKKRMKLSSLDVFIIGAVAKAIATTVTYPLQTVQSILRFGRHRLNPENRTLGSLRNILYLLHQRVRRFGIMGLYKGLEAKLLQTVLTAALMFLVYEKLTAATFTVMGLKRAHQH
inactive: [1] -0.014 | [2] 0.007 | [3] -0.024 | [4] -0.096 | [5] -0.163

TAF1B (UniProt Q53T94)
inactive: [1] -0.073 | [2] 0.071 | [3] 0.499 | [4] -0.13 | [5] -0.008

SMIM8 (UniProt Q96KF7)
Sequence of UniProt Q96KF7 (Q96KF7 whole entry, looked up): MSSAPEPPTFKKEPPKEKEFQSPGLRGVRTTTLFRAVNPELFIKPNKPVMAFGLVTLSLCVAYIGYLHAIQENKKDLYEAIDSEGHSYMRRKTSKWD
inactive: [1] 0.061 | [2] 0.044 | [3] 0.004 | [4] 0.047 | [5] -0.157

SMC4 (UniProt Q9NTJ3)
Sequence of UniProt Q9NTJ3 (Q9NTJ3 whole entry, looked up): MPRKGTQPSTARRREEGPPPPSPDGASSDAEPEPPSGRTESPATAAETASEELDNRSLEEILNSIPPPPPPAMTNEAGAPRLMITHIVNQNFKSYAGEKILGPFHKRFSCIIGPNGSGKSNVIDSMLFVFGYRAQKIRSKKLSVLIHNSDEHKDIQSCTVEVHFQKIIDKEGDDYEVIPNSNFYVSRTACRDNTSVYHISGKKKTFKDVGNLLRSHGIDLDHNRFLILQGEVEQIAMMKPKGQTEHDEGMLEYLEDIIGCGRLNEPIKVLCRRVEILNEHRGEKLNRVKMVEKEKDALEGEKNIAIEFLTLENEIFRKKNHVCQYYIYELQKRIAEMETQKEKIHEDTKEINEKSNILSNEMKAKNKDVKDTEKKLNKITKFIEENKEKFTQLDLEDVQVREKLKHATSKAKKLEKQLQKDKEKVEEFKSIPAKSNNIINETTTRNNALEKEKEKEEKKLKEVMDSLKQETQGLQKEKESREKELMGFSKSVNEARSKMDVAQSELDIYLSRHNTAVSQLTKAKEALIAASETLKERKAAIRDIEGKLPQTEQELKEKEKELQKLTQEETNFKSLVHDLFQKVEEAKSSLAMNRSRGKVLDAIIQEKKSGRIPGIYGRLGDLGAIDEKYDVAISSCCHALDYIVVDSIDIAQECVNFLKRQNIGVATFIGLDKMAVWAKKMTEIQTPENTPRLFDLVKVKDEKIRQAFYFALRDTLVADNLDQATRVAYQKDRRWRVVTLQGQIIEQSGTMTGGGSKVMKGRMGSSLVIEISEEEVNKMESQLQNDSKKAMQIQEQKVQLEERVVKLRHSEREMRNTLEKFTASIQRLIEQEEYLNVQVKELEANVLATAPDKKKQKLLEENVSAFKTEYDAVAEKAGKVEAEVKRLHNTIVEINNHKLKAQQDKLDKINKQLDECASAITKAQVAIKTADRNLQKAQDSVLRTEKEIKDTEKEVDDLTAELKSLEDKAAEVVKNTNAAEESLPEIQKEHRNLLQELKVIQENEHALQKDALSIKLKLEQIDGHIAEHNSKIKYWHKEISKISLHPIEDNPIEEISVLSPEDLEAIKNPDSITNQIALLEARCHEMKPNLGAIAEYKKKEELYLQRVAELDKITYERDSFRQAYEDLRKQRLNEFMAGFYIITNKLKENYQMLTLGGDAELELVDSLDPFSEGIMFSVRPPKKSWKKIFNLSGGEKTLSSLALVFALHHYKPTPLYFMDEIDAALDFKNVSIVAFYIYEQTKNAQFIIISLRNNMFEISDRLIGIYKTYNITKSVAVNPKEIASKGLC
inactive: [1] -0.033 | [2] 0.003 | [3] -0.011 | [4] -0.005 | [5] 0.055

SUZ12 (UniProt Q15022)
inactive: [1] -0.011 | [2] 0.042 | [3] -0.008 | [4] -0.047 | [5] -0.039

SPATS2 (UniProt Q86XZ4)
inactive: [1] 0.042 | [2] -0.035 | [3] 0.061 | [4] -0.014 | [5] -0.07

SF3B6 (UniProt Q9Y3B4)
inactive: [1] 0.052 | [2] -0.032 | [3] -0.184 | [4] 0.014 | [5] 0

TAF9 (UniProt Q16594)
Sequence of UniProt Q16594 (Q16594 whole entry, looked up): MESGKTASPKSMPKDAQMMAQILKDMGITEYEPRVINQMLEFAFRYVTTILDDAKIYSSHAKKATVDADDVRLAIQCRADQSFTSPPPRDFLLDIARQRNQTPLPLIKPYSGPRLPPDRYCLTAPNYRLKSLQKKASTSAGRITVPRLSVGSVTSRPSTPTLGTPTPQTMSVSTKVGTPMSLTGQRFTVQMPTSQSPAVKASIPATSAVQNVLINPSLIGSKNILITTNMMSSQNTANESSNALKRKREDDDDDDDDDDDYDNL
inactive: [1] 0.04 | [2] -0.004 | [3] 0.05 | [4] 0.019 | [5] 0.021

SMG5 (UniProt Q9UPR3)
inactive: [1] -0.078 | [2] 0.041 | [3] 0.026 | [4] -0.047 | [5] -0.024

SNW1 (UniProt Q13573)
inactive: [1] 0.018 | [2] -0.002 | [3] -0.009 | [4] 0.022 | [5] 0.048

TARBP1 (UniProt Q13395)
Sequence of UniProt Q13395 (Q13395 whole entry, looked up): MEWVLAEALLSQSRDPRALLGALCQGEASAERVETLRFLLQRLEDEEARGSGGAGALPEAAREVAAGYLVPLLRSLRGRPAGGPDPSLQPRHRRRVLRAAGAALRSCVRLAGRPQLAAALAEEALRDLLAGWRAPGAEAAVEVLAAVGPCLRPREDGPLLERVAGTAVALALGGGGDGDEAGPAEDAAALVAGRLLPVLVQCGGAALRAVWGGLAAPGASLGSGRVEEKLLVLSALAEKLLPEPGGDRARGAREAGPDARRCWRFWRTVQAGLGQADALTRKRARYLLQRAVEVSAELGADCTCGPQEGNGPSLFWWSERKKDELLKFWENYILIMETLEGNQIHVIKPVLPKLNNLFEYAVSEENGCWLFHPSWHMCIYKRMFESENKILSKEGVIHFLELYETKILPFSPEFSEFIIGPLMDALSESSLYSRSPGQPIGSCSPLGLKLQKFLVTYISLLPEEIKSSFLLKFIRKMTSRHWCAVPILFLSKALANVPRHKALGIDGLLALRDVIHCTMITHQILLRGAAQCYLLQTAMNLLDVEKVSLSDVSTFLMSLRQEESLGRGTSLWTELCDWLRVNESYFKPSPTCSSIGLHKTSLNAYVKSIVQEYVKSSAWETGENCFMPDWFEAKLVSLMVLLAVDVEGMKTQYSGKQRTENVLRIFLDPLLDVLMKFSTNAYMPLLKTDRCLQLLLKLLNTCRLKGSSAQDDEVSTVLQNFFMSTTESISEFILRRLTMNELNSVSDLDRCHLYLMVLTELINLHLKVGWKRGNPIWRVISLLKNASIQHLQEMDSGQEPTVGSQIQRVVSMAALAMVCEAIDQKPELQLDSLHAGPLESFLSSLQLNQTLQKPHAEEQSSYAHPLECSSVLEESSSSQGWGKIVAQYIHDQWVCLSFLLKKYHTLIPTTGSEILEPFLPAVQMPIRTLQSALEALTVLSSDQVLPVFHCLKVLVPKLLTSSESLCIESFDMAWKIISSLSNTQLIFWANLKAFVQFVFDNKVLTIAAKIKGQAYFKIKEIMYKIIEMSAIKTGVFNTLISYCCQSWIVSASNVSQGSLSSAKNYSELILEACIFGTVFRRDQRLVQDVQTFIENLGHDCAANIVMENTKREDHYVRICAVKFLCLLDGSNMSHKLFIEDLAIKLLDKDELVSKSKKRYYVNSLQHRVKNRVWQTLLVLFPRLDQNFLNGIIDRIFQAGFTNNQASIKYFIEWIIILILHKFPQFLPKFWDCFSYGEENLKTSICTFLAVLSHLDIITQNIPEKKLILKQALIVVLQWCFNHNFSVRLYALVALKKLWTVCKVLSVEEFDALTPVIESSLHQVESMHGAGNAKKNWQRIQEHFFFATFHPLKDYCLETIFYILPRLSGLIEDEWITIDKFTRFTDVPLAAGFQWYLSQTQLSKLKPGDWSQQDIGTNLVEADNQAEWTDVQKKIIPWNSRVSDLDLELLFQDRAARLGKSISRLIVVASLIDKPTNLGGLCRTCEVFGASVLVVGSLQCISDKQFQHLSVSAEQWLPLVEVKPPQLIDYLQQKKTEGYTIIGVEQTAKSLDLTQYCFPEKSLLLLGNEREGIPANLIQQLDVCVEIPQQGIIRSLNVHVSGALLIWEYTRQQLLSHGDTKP
inactive: [1] -0.108 | [2] -0.025 | [3] 0.112 | [4] 0.016 | [5] 0.053

SYK (UniProt P43405)
inactive: [1] -0.016 | [2] 0.06 | [3] 0.135 | [4] 0.008 | [5] -0.052

SP1 (UniProt P08047)
inactive: [1] 0.007 | [2] 0.042 | [3] 0.001 | [4] 0.038 | [5] 0
